The values below come from the supplement of paper PMC13380429.

For this experiment, the system named is Vero E6 infected with SARS-CoV-2. Put plainly: inhibition of SARS-CoV-2 cytopathic effect; higher = more antiviral protection, active = above 15. The settings on record: 10000 nM; 48 h. A general note: Damage to the host cells serves as the signal in cytopathic effect assays.
`O=C(O)c1cccnc1C(=O)O` [quinolinic-acid]: the “inhibition of SARS-CoV-2 cytopathic effect” value (“inhibition” below) is -4.35% (inactive). The same measure for `CN1C[C@H](CNC(=O)OCc2ccccc2)C[C@@H]2c3cccc4c3c(cn4C)C[C@H]21` [metergoline]: -2.89% (inactive).

As to `O=C(Cc1ccc(-c2ccccc2)cc1)Nc1ccccn1` [difenpiramide], the “inhibition” value was 14.8% (inactive). The value for `CC(C)C(=O)SCCCCC[C@H](NC(=O)OC(C)(C)C)C(=O)NC12CC3CC(CC(C3)C1)C2` was -6.65% (inactive); that for `CC(C)N1Cc2cc(S(C)(=O)=O)ccc2N(CCN2CC=C(c3c[nH]c4cc(F)ccc34)CC2)S1(=O)=O` was 4% (inactive); that for `NC[C@@H](O)CC(=O)O` [aminohydroxybutyric-acid] was -0.71% (inactive). `O=C(/C=C/c1cccc(S(=O)(=O)Nc2ccccc2)c1)NO` [belinostat]: the “inhibition” value was -27.1% (inactive). The value for `NC(=O)c1cccc(N)c1` [3-amino-benzamide] was 0.61% (inactive); that for `c1ccc(CCCN2CCN(CCOC(c3ccccc3)c3ccccc3)CC2)cc1` was -1.85% (inactive); that for `O=C(OC(C(F)(F)F)C(F)(F)F)N1CCN(Cc2cccc(Oc3ccccc3)c2)CC1` was 2.77% (inactive). The same measure for `CN(Cc1ccc(C(C)(C)C)cc1)Cc1cccc2ccccc12` [butenafine]: 4.56% (inactive). The value for `CC(=O)c1ccc2c(c1)[C@H](NC(=O)c1ccc(F)c(Cl)c1)[C@H](O)C(C)(C)O2` [tonabersat] was -2.32% (inactive). Take `C[C@@]1(c2cc(-c3cncnc3)c(F)cc2F)CCSC(N)=N1`: the “inhibition” value was -3.12% (inactive). The value for `c1ccc2[nH]c(-c3cscn3)nc2c1` [tiabendazole] was -0.19% (inactive); that for `CC1(C)C(=O)NC2=C1C(=O)C(=O)c1ccccc12` was -10.5% (inactive). The same measure for `COC[C@H](NC(=O)c1cnc(C)s1)C(=O)N[C@@H](COC)C(=O)N[C@@H](Cc1ccccc1)C(=O)[C@@]1(C)CO1` [oprozomib]: 24.7% (active); for `CN(C)C(=O)[C@H](O)[C@H](Cc1ccccc1)NC(=O)c1cc2cc(Cl)ccc2[nH]1`: 4.47% (inactive). The same measure for `CO[C@@H]1[C@H](N(C)C(=O)c2ccccc2)C[C@H]2O[C@]1(C)n1c3ccccc3c3c4c(c5c6ccccc6n2c5c31)C(=O)NC4` [midostaurin]: -31.5% (inactive); for `NS(=O)(=O)c1cccc2c1c([N+](=O)[O-])cc1nc(O)c(O)nc12`: -1.01% (inactive); for `CCOC(=O)c1ccc(C#Cc2ccc3c(c2)C(C)(C)CCS3)nc1` [tazarotene]: 0.98% (inactive). Regarding `Cc1c(Cl)c(C)[n+]([O-])c(Cl)c1-c1noc(-c2cc(O)c(O)c([N+](=O)[O-])c2)n1` [opicapone], the “inhibition” value is -1.39% (inactive). The value for `CC(=O)OCC(=O)[C@@]1(O)CC[C@H]2[C@@H]3CCC4=CC(=O)CC[C@]4(C)[C@@]3(F)[C@@H](O)C[C@@]21C` was 0.57% (inactive). With `N[C@@H](C(=O)N[C@@H]1C(=O)N2C(C(=O)O)=C(Cl)CC[C@H]12)c1ccccc1` [loracarbef], the “inhibition” value is 5.45% (inactive). The same measure for `Cc1cnc(-c2cnc(NCCNc3ccc(C#N)cn3)nc2-c2ccc(Cl)cc2Cl)[nH]1`: 12.1% (inactive); for `CNCCCOc1cc(F)c(-c2c(Cl)nc3ncnn3c2N[C@@H](C)C(F)(F)F)c(F)c1` [cevipabulin]: -0.76% (inactive); for `CC(=C(CCO)SSCC1CCCO1)N(C=O)Cc1cnc(C)nc1N` (stereo in doubt) [fursultiamine]: -2.11% (inactive). The same measure for `CC(C)(C)[C@]1(O)CCN2C[C@H]3c4ccccc4CCc4cccc(c43)[C@@H]2C1` [butaclamol]: -3.01% (inactive); for `CCC(=O)OCC(=O)[C@@]1(OC(=O)CC)[C@@H](C)C[C@H]2[C@@H]3CCC4=CC(=O)C=C[C@]4(C)[C@@]3(Cl)[C@@H](O)C[C@@]21C` [beclomethasone-dipropionate]: -6.97% (inactive). For `C/N=C(/NC#N)NCCSCc1csc(NC(=N)N)n1` [tiotidine], the “inhibition” value was -1.02% (inactive). The value for `CCCNC(=O)N1N=C(c2ccc(N)cc2)c2cc3c(cc2C1C)OCO3` (centres undefined) was 4.48% (inactive); that for `Cc1ncc([N+](=O)[O-])n1CC(C)O` (centres undefined) [secnidazole] was -9.47% (inactive). Turning to `CC(=O)Nc1nnc(S(N)(=O)=O)s1` [acetazolamide], the “inhibition” value is -1.25% (inactive). The value for `CC1(C)C(=O)N(c2ccc(C#N)c(C(F)(F)F)c2)C(=O)N1CCCCO` was 1.21% (inactive); that for `CC1(C)[C@@H](O)CC[C@]2(C)[C@H]3C(=O)C=C4[C@@H]5C[C@@](C)(C(=O)O)CC[C@]5(C)CC[C@@]4(C)[C@]3(C)CC[C@@H]12` [enoxolone] was -0.55% (inactive).

Consider `C[N+]1(CCCCC[N+]2(C)CCCC2)CCCC1` [pentolinium], for which the “inhibition” value was 0.64% (inactive). The value for `Cc1[nH]c2ccc(Cl)cc2c1C1=CCNCC1` was 10.1% (inactive). The value for `Cc1cc(C)c(CNC(=O)c2cc(-c3ccc(N4CCN(C)CC4)nc3)cc3c2c(C)cn3C(C)C)c(=O)[nH]1` was -3.02% (inactive); that for `O=C(N[C@H]1CN2CCC1CC2)c1ccc2c(c1)OCCO2` was -1.59% (inactive); that for `CCOC(=O)c1ccc(OC(=O)CCCCCNC(=N)N)cc1` [gabexate] was 3.31% (inactive).
